# This is a sample that favours compounds with a hit; in the whole collection about 7.4% have one here.
# FLuc modulator – firefly luciferase modulation, counter-screen for miR-21 project; P08659; purified FLuc, Km substrates, luminescence inhibition; Potency, µM (doses to about 57.5 µM), inactives show top-dose activity change, negative = inhibition, hits mostly inhibitors; 360,000 compounds, 6.9% hits;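 also: plate controls were vehicle for no effect and reference inhibitor for full effect; nearly all actives have a fitted effect of over 55% in size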
# Target sequence (P08659 whole entry, looked up): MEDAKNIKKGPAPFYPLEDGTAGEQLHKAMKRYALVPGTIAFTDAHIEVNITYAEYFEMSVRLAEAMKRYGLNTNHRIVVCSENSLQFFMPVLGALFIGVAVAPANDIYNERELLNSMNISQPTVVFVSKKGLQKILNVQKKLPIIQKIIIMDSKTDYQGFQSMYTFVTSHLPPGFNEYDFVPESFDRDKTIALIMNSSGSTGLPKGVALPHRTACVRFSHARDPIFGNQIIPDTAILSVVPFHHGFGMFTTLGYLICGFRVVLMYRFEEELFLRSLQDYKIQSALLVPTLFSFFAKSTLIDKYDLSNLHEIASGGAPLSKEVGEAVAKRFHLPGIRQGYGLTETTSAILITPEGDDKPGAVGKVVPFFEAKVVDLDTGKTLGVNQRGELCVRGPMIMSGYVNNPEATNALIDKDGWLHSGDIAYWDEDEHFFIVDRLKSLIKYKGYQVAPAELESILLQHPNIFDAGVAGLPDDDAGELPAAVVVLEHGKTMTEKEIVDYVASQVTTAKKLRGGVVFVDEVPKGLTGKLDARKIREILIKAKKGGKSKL
#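 Biochemical qHTS of compounds, final roughly 60 µM downward over six points, against 10 nM purified firefly luciferase using Km concentrations of substrates (10 uM D-luciferin, 10 uM ATP) in Tris acetate pH 7.5 buffer; luminescence output.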
# ELG1 genotoxic – induces genotoxicity in HEK293T cells with luciferase-tagged ELG1 | HEK293T ELG1-luciferase reporter, luminescence, 16 h | Potency, µM (top dose mostly 46 µM), inactives show top-dose activity change, positive = activation, hits mostly activators | 330,000 compounds, 1.3% hits | AID 504466; also: % of control where 0% means no effect; nearly all actives have a fitted effect of over 60% in size
#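 Quantitative HTS format in 1536-well plates. HEK293T ELG1-luciferase reporter cells receive test compound and are incubated 16 hr at 37 °C, 5% CO2; ONE-Glo added, 30 min room temperature, then luminescence read.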
# Luc counter – Kinase-Glo luciferase inhibition (counter-screen). Q27757. Kinase-Glo luciferase, ATP luminescence, 8 min. Potency, µM (doses to about 38.3 µM), for the others: at the top dose activity change, negative = inhibition, most hits filed as inhibitors. 200,000 compounds, 0.28% hits. AID 1379; also: % is scaled to controls: 0 for no effect and ±100 for the full control effect; nearly all actives have a fitted effect of over 60% in size
#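 Substrate mix (final 50 mM imidazole pH 7.2, 50 mM KCl, 7 mM MgCl2, 10 uM ATP, 0.01% Tween 20, 0.05% BSA) plus pin-tool compound, then Kinase-Glo detection mix; 8 min ambient, luminescence read.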
# SMN2 splice enh – SMN2 splice variant enhancement; HEK293 SMN2-luciferase splicing reporter, luminescence, 30-36 h; Potency, µM (top dose mostly 46.1 µM), for the others: top-dose activity change, positive = activation, most hits filed as activators; 210,000 compounds, 2.8% hits; AID 1458; also: % of control where 0% means no effect; nearly all actives have a fitted effect of over 55% in size
#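 HEK293 cells carry an SMN2 […]–luciferase reporter in which exon 7 inclusion puts luciferase in frame. Cells were plated 10-12 h before compound addition, then incubated 30-36 h at 37C. ONE-Glo luminescence was read; sodium butyrate at 4.5 mM final served as control.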
# NPC1 promoter act – NPC1 promoter activation. Huh7 NPC1 promoter luciferase reporter, 24 h. Potency, µM (top dose mostly 9.22 µM), inactives show top-dose activation, most hits filed as activators. 320,000 compounds, 2.4% hits; also: % of control where 0% means no effect; nearly all actives have a fitted effect of over 60% in size
#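 Readout is luciferase luminescence, reflecting NPC1 promoter activation in stably transfected Huh7 cells after 24 h compound exposure at 37 °C in reduced-serum medium with 10% FBS.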
# Rab9 promoter act – activates the Rab9 promoter; 320,000 compounds, 2.8% hits; Potency, µM (highest dose often 9.22 µM), for inactives: top-dose activation, negative = inhibition, actives largely listed as activators; Huh7 Rab9 promoter-luciferase reporter, luminescence, 24 h; AID 485297; also: % of control where 0% means no effect; nearly all actives have a fitted effect of over 60% in size
#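 Steps: seed 1500 Huh7 Rab9-luc cells per well, rest 2 h at 37 °C; add compound in DMSO; incubate 24 h; add luciferase reagent, 10 min ambient; read luminescence.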
# * hit, by the source's call; ? = inconclusive; . = no result given; [ ] = remark or other dose. Calls follow the shape of the dose curve; as a rule, active = well fitted curve in the direction sought with a large enough effect; inconclusive = small, poorly fitted or top-dose-only effect, or another doubt; inactive = no such curve, though single readings can be large; an effect the other way counts as inactive or inconclusive. Potency is read from the fitted curve at half-maximal effect.
SMILES,FLuc modulator,ELG1 genotoxic,Luc counter,SMN2 splice enh,NPC1 promoter act,Rab9 promoter act
O=C(Cc1cccc(NC(=O)C2CCN(C(=O)C3CCC3)CC2)c1)Nc1cccc(C(=O)N2CCCC2)c1,-6.1%,0.5%,.,.,-1.8%,-9.8%
O=C(O)c1ccc(-n2ncc3c2/C(=C/c2cccc([N+](=O)[O-])c2)CC3)cc1,10.7µM*,15.0%,.,.,1.58µM*,2.82µM*
Brc1ccc(-c2cn3c(n2)CCc2ccc4cccnc4c2-3)cc1,13.5µM*,-5.2%,-1.4%,-14.2%,13.2%,4.0%
O=C1/C(=C/c2cccs2)SC(=S)N1CC(=O)N1CCCCC1CCO (configuration not stated),?,2.7%,.,.,-3.3%,-5.7%
COc1ccc2c(c1)-c1nc(NC(=O)c3ccc(C)cc3)sc1CC2,2.69µM*,.,.,11.7%,.,.
COc1ccc(C(=O)NC(=S)Nc2ccccc2F)cc1,2.69µM*,?,2.4%,12.6µM*,1.78µM*,1.41µM*
COc1ccc(CC(=O)Nc2ccc(-c3nnc(-c4ccccc4)o3)cc2)cc1OC,-1.3%,27.1%,-1.6%,5.0%,12.0%,5.8%
COc1ccc(OC)c(/C=N/Nc2nncn2/N=C/c2cc(OC)ccc2OC)c1,15.1µM*,-1.9%,-7.0%,4.6%,-8.8%,-2.1%
Cc1cc2nc(C3CCCN(C(=S)Nc4ccccc4C)C3)[nH]c2cc1C (configuration not stated),3.38µM*,0.9%,0.4%,5.6%,-2.3%,-0.5%
CS(=O)(=O)c1ccc(Cl)c(NC(=O)CCN2C(=O)NC3(CCCC3)C2=O)c1,.,2.3%,.,.,.,.
CCn1cnc2cc(NCc3ccncc3)ccc21,-1.5%[2.3 µM],2.5%,5.0%,.,-1.7%,-2.0%
COc1ccc(N2C(=O)c3ccccc3NC2c2ccc(OC)c(COc3ccccn3)c2)cc1 (configuration not stated),-2.1%,?,4.3%,12.6µM*,?,?
COc1ccc(OC)c(NC(=O)C2CCC(CNc3c(N4CCC(C)CC4)c(=O)c3=O)CC2)c1 (configuration not stated),0.8%,27.5%,1.4%,15.8µM*,-4.7%,-8.5%
CC(C)(CNC(=O)CO/N=C1/C=C2CCC3C(C(O)C[C@@]4(C)C3CC[C@]4(O)C(=O)CO)[C@@]2(C)CC1)C(O)C(=O)O (some centres not stated),-1.3%,?,.,.,15.3%,0.3%
CCN(CC(=O)Nc1ccc(NC(C)=O)cc1)C(=O)CSc1ncnc2sc(C)c(C)c12,7.1%,-0.3%,.,.,-2.5%,0.7%
Cc1cccc(C2C=C(c3ccc(F)cc3)Nc3nc4ccccc4n32)c1 (configuration not stated),5.36µM*,.,.,.,.,.
Cc1oc2c(C)c3oc(=O)c(CCC(=O)NCCN4CCOCC4)c(C)c3cc2c1C,4.9%,4.8%,.,.,-2.4%,-1.8%
O=C(CCS(=O)(=O)c1ccccc1)NC1CCCCC1,16.9µM*,14.6µM*,.,.,25.4%,?
CCc1c(C)sc(NC(=O)c2noc(C)c2[N+](=O)[O-])c1C#N,10.7µM*,2.6%,2.1%,-25.5%,-1.5%,3.5%
CC(=O)N/N=C\c1cccc(OC/C=C/c2ccccc2)c1,10.7µM*,?,.,.,0.398µM*,0.447µM*
CCOc1ccc(C2=Nc3ccc(Br)cc3C(c3ccc(N4CCOCC4)cc3)=NN2)cc1,23.9µM*,?,2.9%,?,?,?
COc1ccc(S(=O)(=O)c2nnn(-c3cc(Cl)c(OC)cc3OC)c2C)cc1,5.9%,.,.,-35.2%,.,.
COc1cc(OC)cc(C(=O)NCC(=O)Nc2ccc(-c3ccccc3)cc2)c1,15.1µM*,?,.,.,-5.5%,27.6%
O=C(COC(=O)c1ccc(Cl)cc1Cl)Nc1cccc(S(=O)(=O)NC2=NCCC2)c1,?,0.3%,.,.,-1.0%,1.3%
CC(C)c1cnc2c(c1SCc1cccc(F)c1)c(=O)n(C)c(=O)n2C,2.2%,.,.,.,.,.
SMILES,FLuc modulator,ELG1 genotoxic,Luc counter,SMN2 splice enh,NPC1 promoter act,Rab9 promoter act
CCC1=C2CC[C@H]3C(=O)N(c4ccccc4)C(=O)[C@H]3[C@H]2[C@@]2(Cc3ccccc3)C(=NCC3CC3)OC(=O)N2C1=O,.,.,1.8%,-0.4%,.,.
O=C(O)c1cc(-c2ccccc2)nc2ccccc12,23.9µM*,3.3%,-1.0%,-20.0%,1.2%,0.7%
CCOc1ccc2oc(C(=O)NCC(C)(C)CN(C)C)c(C)c2c1,2.4%,12.5%,5.0%,2.9%,1.5%,10.6%
Cc1ccnc2nc(C(=O)Nc3nc4ccccc4s3)nn12,10.7µM*,?,.,.,1µM*,2.82µM*
C(=C\c1nc2ccccc2[nH]1)/c1ccccc1,0.301µM*,?,3.55µM*,0.282µM*,0.178µM*,0.398µM*
COc1cc(/C=C(\C#N)c2nc3ccccc3s2)cc([N+](=O)[O-])c1O,8.49µM*,-6.4%,-5.5%,5.9%,-3.9%,-6.0%
c1ccc(-n2cnnc2SCc2nc3ccccc3s2)cc1,16.9µM*,?,-5.5%,-17.2%,2.7%,28.7%
Cc1cc(C)c(NC(=O)CSc2nc(=O)n(Cc3ccncc3)c3c2CCC3)c(C)c1,-5.2%,.,.,.,.,.
CCc1cccc(C)c1NC(=O)Nc1ccc2c(c1)OCO2,2.7%,0.5%,-1.6%,20.9%,-2.6%,0.7%
CCc1nnc(NC(=O)c2ccc(COc3ccccc3)o2)s1,-13.5%,16.0%,0.9%,-2.3%,2.2%,3.3%
Cc1ccc(F)cc1NC(=O)c1ccc(OCC2CCCO2)cc1 (configuration not stated),.,12.1%,.,.,.,.
Cc1ccc(SCc2nc(N)nc(Nc3ccccc3C)n2)cc1C,-15.9%,1.1%,-0.2%,2.5%,-0.1%,1.0%
COc1ccc(Cn2c(C3CC3)nc3ccc(NC(=O)C4CC4)cc3c2=O)cc1,4.26µM*,2.59µM*,-6.8%,11.2µM*,1.41µM*,1.58µM*
C=CCNC(=O)c1onc(CSc2ccc(Cl)cc2)c1C(=O)O,16.9µM*,-1.9%,1.6%,?,-1.8%,2.5%
COc1ccc(NC(=O)c2ccc(-n3nc(C)cc3C)cc2)cc1OC,15.1µM*,-0.2%,-8.9%,-21.3%,-1.7%,17.8%
Cc1cc(C)nc(Nc2nc(=O)c3ccccc3s2)n1,16.9µM*,18.4µM*,-3.3%,?,?,?
CS(=O)(=O)c1ccccc1C(=O)Nc1ccc(-c2nc3ccccc3o2)cc1,23.9µM*,8.8%,.,.,?,?
CCOC(=O)c1nn(-c2ccc3c(c2)OCO3)cc1O,12µM*,?,-11.9%,?,3.16µM*,?
Nc1ccc(C(=O)Nc2ccccc2C(=O)O)cc1,6.01µM*,?,-11.3%,-12.8%,23.8%,19.9%
COc1cc(/C=C2\SC(=S)N(NC(=O)c3ccncc3)C2=O)ccc1O,16.9µM*,0.0%,.,.,-1.8%,-14.3%
CSc1ccccc1NC(=O)c1cnc2n(c1=O)CCS2,-12.1%,3.6%,-1.3%,-7.9%,9.7%,11.3%
CCC(C)Sc1ccc([C@@H]2[C@H]3C(=O)N(CC)C(=O)[C@H]3[C@]3(C(=O)OC)CCCCN23)cc1 (some centres not stated),-4.5%,-8.9%,.,.,-0.3%,-2.6%
COc1ccc(-c2cccc(C(=O)NCC(=O)O)c2)cc1,13.5µM*,?,-1.0%,?,14.9%,24.7%
COc1ccc(OCc2cc(C(=O)NCCCc3ccccc3)no2)c(Cl)c1,?,-8.5%,.,.,-19.8%,4.8%
Cc1ccc2c(ccn3cc4c(c(=O)n(C)c(=O)n4C)c23)c1,2.69µM*,?,-14.7%,-6.2%,3.6%,-16.4%
